# Hit rate of the full screen: of about 420,000 compounds, about 50,000 (12%) were called active. Where a call stands in place of a potency, no number is given. Inconclusive results (about 26%) are left out. Many of the other results were omitted from the sample, so actives are more common in it than they were. Unmarked numbers belong to inactive results. Calls follow the shape of the dose curve; as a rule, active = well fitted inhibition curve with a large enough effect; inconclusive = small, poorly fitted or top-dose-only effect; inactive = flat fitted curve, though single readings scatter.
# Assay: qHTS for Inhibitors of human tyrosyl-DNA phosphodiesterase 1 (TDP1): qHTS in cells in presence of CPT; also: nearly all actives have a fitted effect of over 55% in size
# Conditions: chicken DT40 Tdp1-/-;hTDP1 cells + 20 nM CPT, ATP luminescence, 48 h; series mostly up to 46.2 µM
# Procedure, shortened: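 Chicken DT40 Tdp1-/- cells stably complemented with human TDP1 were seeded at 400 cells/well in medium containing 20 nM camptothecin, exposed to pin-transferred compounds, and grown at 37 °C for at least 48 hr. Viability was read as ATP luminescence.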
# Potency is read from the fitted curve at half-maximal effect.
SMILES,Potency,"activity change, negative = growth inhibition"
CSc1ccc(CNC(=O)C2(C)CCCN2C)cc1 (stereo not drawn),inactive,
Cc1noc(NS(=O)(=O)c2ccc(NC(=O)c3oc4ccc(F)cc4c3C)cc2)c1C,inactive,
CCCn1c(=N)n(CC(=O)c2ccc(Cl)c(Cl)c2)c2ccccc21,10.3 µM (active),
COc1ccc(C(=O)OCc2cc(=O)n3ccsc3n2)cc1F,inactive,
O=C(COc1ccc(-n2cnnn2)cc1)Nc1ccccc1Cl,inactive,
CCCCCC1CC(COc2ccccc2)OC1=O (stereo not drawn),inactive,
O=C(Nc1cccc2cccnc12)c1ccc2sc([C@H]3C[C@H](O)[C@@H](CO)O3)nc2c1,18.4 µM (active),
Cc1ccc2[nH]c(C)c(CCNC(=O)NC3CCCCC3)c2c1,inactive,
Cc1cc(C(F)F)nn1CC(=O)NC1CCCCCC1,inactive,
O=C(COC(=O)c1cccnc1Cl)Nc1ccc(S(=O)(=O)N2CCOCC2)cc1,inactive,
CCN(Cc1ccccc1)C(=O)CCS(=O)(=O)c1ccc2c(c1)oc(=O)n2C,inactive,
CC1(Oc2ccccc2-c2ccno2)CCN(Cc2ccc(-c3ccccc3)o2)C1 (stereo not drawn),25.9 µM (active),
CCOC(=O)c1c(-c2ccc(-c3ccccc3)cc2)csc1NC(=O)CCC(=O)O,inactive,
Cc1cn(C)c(=O)n(C)c1=O,inactive,
COc1ccc(CNC(=O)C2CCN(S(=O)(=O)c3ccc(SC)cc3)CC2)cc1,inactive,
COC(=O)C1=C(C)Nc2ncnn2C1c1cccnc1 (stereo not drawn),inactive,
Cn1c(=O)c2ccccc2n(CC(=O)Nc2ccc3c(c2)OCCO3)c1=O,inactive,
Cc1ccc2nc(NC(=O)CSc3nc(=O)n(CCCN(C)C)c4c3CCC4)sc2c1,9.2 µM (active),
Cc1cc(C)nc(/N=C2\NC(=O)CC(C(=O)O)N2c2ccc(Cl)cc2Cl)n1 (stereo not drawn),inactive,
N#Cc1c(NC(=O)C2CC(Cl)=CCC2C(=O)O)sc2c1CCCCC2 (stereo not drawn),inactive,
COc1ccc(CNC(=O)c2cc3c(=O)[nH]c4ccc(C)cc4c3s2)c(OC)c1,16.4 µM (active),
O=S(=O)(NC1CCCCC1N1CCC(O)CC1)c1ccc(Cl)cc1 (stereo not drawn),inactive,
CCOc1ccccc1N(CC)C(=O)c1cc2ccc3cccnc3c2[nH]1,5.8 µM (active),

SMILES,Potency,"activity change, negative = growth inhibition"
CCOc1ccccc1C(=O)NC1(C(F)(F)F)C(=O)Nc2c1c(=O)[nH]c(=O)n2-c1ccc(F)cc1 (stereo not drawn),inactive,
CC(C)CCN1C(=O)c2ccc(C(=O)Nc3cccc(S(N)(=O)=O)c3)cc2C1=O,inactive,
C=CC[n+]1c(-c2ccc(C)cc2)csc1NNC(=O)Nc1ccccc1,10.3 µM (active),
O=C1N[C@H](Cc2ccccc2)C(=O)N[C@H]1Cc1cn(S(=O)(=O)c2ccccc2)c2ccccc12,13 µM (active),
O=C1CCC(CCC(=O)N2CCCC(C(=O)c3ccc(Cl)cc3)C2)=NN1 (stereo not drawn),inactive,
Cc1nn(-c2ccccc2)c2c1C(=O)NC(=O)C(C)(C)C2,inactive,
COC1=CCC2([N+](=O)[O-])CN(CC(=O)O)CC1([N+](=O)[O-])C2 (stereo not drawn),inactive,
COCC(C)NCc1cc(Br)ccc1OC (stereo not drawn),inactive,
C=C(C)c1cccc(C(C)(C)NC(=O)NCCN(CC)CC)c1,inactive,
COc1cc(NC(=O)CSc2nc3nc(C)c(Cc4ccc(C)cc4)c(C)n3n2)cc(OC)c1OC,13 µM (active),
Clc1nc(NC2CCCC2)nc(N2CCOCC2)n1,inactive,
CCOC(=O)Cn1c(=O)n(Cc2ccc(OC)cc2)c(=O)c2cccnc21,inactive,
Cc1cc(C)c2c(-n3cccc3)c(NC(=O)OCc3ccccc3)sc2n1,inactive,
N#Cc1ccc(-c2ccc3nccn3c2)cc1,inactive,
O=C(COC(=O)c1ccc(S(=O)(=O)N2CCCCCC2)cc1)Nc1ccccc1C(F)(F)F,inactive,
CC(=O)Nc1ccc(Oc2ccc3c(c2)C(=O)NC3=O)cc1,inactive,
O=C(NCCCN1CCCC1=O)c1cccc(S(=O)(=O)NCc2ccccc2)c1,inactive,
CCOC(=O)N1CCC(N2Cc3cccc(C(=O)Nc4ccc(S(=O)(=O)N(CC)CC)cc4)c3C2=O)CC1,inactive,
N#CCC(=O)NC1CCC(CC2CCC(NC(=O)CC#N)CC2)CC1 (stereo not drawn),inactive,
CCCC(O)(CCC)C(=O)NN(C(=O)CCl)c1cccc(C)c1,4.61 µM (active),
O=C(OCCN1CCOCC1)C1(c2ccccc2)CCCCC1,inactive,
COc1cc(-c2cccnc2)cc2c1OCCN(C(=O)Cc1csc(C)n1)C2,inactive,
CN(CC(=O)Nc1ccc(Cl)cc1)C(=O)c1ccc(COc2ccccc2)cc1,inactive,

SMILES,Potency,"activity change, negative = growth inhibition"
CCOC(=O)C1CCCN(C(=O)c2cccc(S(=O)(=O)N3CCOCC3)c2)C1 (stereo not drawn),inactive,
O=C1CCC(C(=O)N2CCCCO2)CN1Cc1cccc(C(F)(F)F)c1 (stereo not drawn),inactive,
CC(C)CC(=O)c1c[nH]c(C(=O)NCc2ccccc2)c1,inactive,
O=C(Nc1cccc(S(=O)(=O)Nc2ccc(Cl)cc2)c1)c1ccc2c(c1)OCCO2,13 µM (active),
O=C(C(=O)N1CCOc2ccc(CN3CCN(Cc4ccccn4)CC3)cc2C1)c1ccccc1,,6.37% [at 9.04 µM]
CCN(CC)S(=O)(=O)c1ccc(Cl)c(NC(=O)c2ccncc2)c1,inactive,
O=C(C[C@H]1C[C@H]2c3cc(NS(=O)(=O)c4ccc(F)cc4)ccc3O[C@H]2[C@H](CO)O1)NCc1cc(F)ccc1F,16.4 µM (active),
C[C@@H](C(=O)N1CCNCC1)n1cc(CCC(=O)O)nn1,inactive,
COCc1cc(C)n(CC(=O)NCC2CCCO2)c(=O)c1C#N (stereo not drawn),inactive,
COc1ccc(-c2nc(CS(=O)CC(=O)NCc3cccnc3)c(C)o2)cc1OC (stereo not drawn),inactive,
Cc1sc2nc(SCC(N)=O)n(C)c(=O)c2c1C,inactive,
O=C(CO/N=C/c1ccccc1O)NNC(=O)c1ccccc1Cl,0.461 µM (active),
FC(F)(F)c1ccccc1-c1cc(NCc2ccccc2)ncn1,7.31 µM (active),
Cc1ccc(S(=O)(=O)NCC(=O)N(CC(=O)NC(C)(C)C)Cc2cccs2)cc1,inactive,
COc1ccc(C(=O)C2CCCN(Cc3cccn3-c3ccccn3)C2)c(C)c1 (stereo not drawn),20.6 µM (active),
Cc1ccc(C(=O)N/C(=C\c2cn(S(=O)(=O)N(C)C)c3ccccc23)C(=O)N2CCCC2)cc1,inactive,
CN1C/C(=C/c2cccs2)C(=O)/C(=C\c2cccs2)C1,inactive,
CC[C@@H]1CC2=C(C(=O)OC(C)(C)O2)[C@@H](CC)O1,inactive,
CC12CCC(C(=O)N(c3cccc(Cl)c3)C1=O)C2(C)C (stereo not drawn),inactive,
CCOc1ccc(S(=O)(=O)NCc2ccc3c(c2)OCO3)cc1C,inactive,
Cc1ccc(-c2nc(Cn3c(=O)cc(-c4ccccc4)c4c(C)nn(C)c43)c(C)o2)cc1,inactive,
Cc1cccc(OCC(=O)OCC(=O)Nc2ccc(Cl)cn2)c1,inactive,

# Source: PubChem BioAssay AID686979 (National Center for Advancing Translational Sciences (NCATS), 2013)
